Compounds with a hit are over-represented: about 1.8% of the library has one in this group of screens.
Gli-Sufu block: antagonists of Gli-Sufu signaling | AID 588413 | inhibition, % at 5 µM | Sufu-KO-LIGHT fibroblasts, Gli luciferase reporter luminescence | actives 0.74% (n = 340,000);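 active means inhibition above about 55%, limit read from the data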;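 further: 0% = DMSO-treated cells and 100% = wells with medium but no cells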
Jurkat NFkB inh: inhibitors of the PMA/ionomycin-induced NF-kB reporter in Jurkat cells; PMA/ionomycin-induced NF-kB luciferase reporter, luminescence; inhibition, % at 4 µM; actives 0.53% (n = 330,000); AID 435003; in the data active means inhibition above about 50%
697 NFkB inh: lowers PMA/ionomycin-induced NF-kB signal in 697 B cells; 697 B-cell NF-kB luciferase reporter, 16 h; inhibition, % at 4 µM; actives 0.33% (n = 330,000); AID 435022; in the data active means inhibition above about 35%
Beta cell apopt: beta cell apoptosis inhibition. INS-1E cytokine-induced death, ATP luminescence, 48 h; percent of positive-control rescue, neutral wells zero. protection from apoptosis, % (test concentration not listed). actives 0.8% (n = 300,000). AID 435005;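 active means Every replicate reaches about 75%, or at least half do and their mean reaches it too, limit read from the data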;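 further: 0% = cytokine-treated negative control wells and 100% = positive control rescue; higher means more ATP so stronger rescue from cytokine killing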
Gli-Sufu confirm: confirmation of Gli-SUFU pathway antagonists; shares compounds with Gli-Sufu block; Sufu-KO-LIGHT cells, Gli luciferase reporter, luminescence; inhibition, % at 5 µM; actives 40% (n = 2,500); AID 602428;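 active means mean inhibition at 5 µM reaching about 45%, limit read from the data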;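 further: plate controls were DMSO-treated cells for no effect and wells lacking cells for full effect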
Gli cytotox: cytotoxic in Gli-SUFU antagonist counter-screen. shares compounds with Gli-Sufu block. Sufu-KO-LIGHT cells cytotoxicity, ATP luminescence. cytotoxicity, % at 5 µM. actives 32% (n = 2,500). AID 651994;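 active means mean cytotoxicity at 5 µM above about 25%, limit read from the data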;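 further: cells exposed to compound overnight for roughly 16 to 18 hours; plate controls were DMSO wells with cells for no effect and medium without cells for full effect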
Wnt3a cs: Wnt3a reporter inhibition counter-screen. actives 20% (n = 2,500). shares compounds with Gli-Sufu block. inhibition, % at 6.25 µM. Wnt-LIGHT cells, Wnt3a-driven luciferase reporter, luminescence;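 active means mean inhibition above about 25%, limit read from the data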
* marks the source's active call; other numbers are inactive results; x = no result given.

SMILES | Gli-Sufu block | Jurkat NFkB inh | 697 NFkB inh | Beta cell apopt | Gli-Sufu confirm | Gli cytotox | Wnt3a cs
O=C(Nc1nnc(COc2ccccc2F)s1)Nc1ccccc1F | 0 | 3 | 21 | 0 | x | x | x
Cc1nc2ccccc2n1CC(=O)NC(C)C1CC2CCC1C2 (stereo not drawn) | 60* | 28 | -11 | 30 | 54* | 15 | 15
O=C(/C(=N/O)n1cncn1)c1ccccc1Cl | -1 | -16 | 10 | -1 | x | x | x
C=CCNC(=O)C(=O)NCC(c1ccc2c(c1)OCO2)N1CCN(c2ccc(F)cc2)CC1 (stereo not drawn) | 11 | 16 | 10 | -4 | x | x | x
Cc1ccc(N2CC(c3nc4ccccc4[nH]3)CC2=O)c(C)c1 (stereo not drawn) | 50 | 2 | 9 | 0 | 4 | -6 | 10
Cc1ccc(CNS(=O)(=O)c2ccc3c(c2)NC(=O)CO3)cc1 | -15 | -7 | -25 | 2 | x | x | x
COc1ccc(C)cc1-n1nnnc1SCn1nnc2ccccc2c1=O | 58* | 28 | -16 | 50 | 64* | 31* | 32*
O=C(CN1C(=O)c2ccccc2C1=O)Nc1cccnc1 | 64* | -4 | 15 | 6 | 17 | 8 | 7
Cc1ccc(C)c(NC(=O)NC2CCCCCCC2)c1 | -8 | 7 | 22 | 4 | x | x | x
CN1/C(=C\C(=S)NC(=O)c2ccccc2Cl)C(C)(C)c2ccccc21 | 73* | 20 | -23 | 100* | 55* | 31* | 30*
Cc1nn(C)c(C)c1CNC(=O)c1cnn2c1NC(c1ccccc1)CC2C(F)(F)F (stereo not drawn) | 4 | 4 | 8 | -5 | x | x | x
Cc1nc(Nc2ccc(Br)cc2Br)c([N+](=O)[O-])c(=O)[nH]1 | 1 | 19 | 19 | 3 | x | x | x
Cc1cccc(OCc2cc(-c3ccccc3)no2)c1C | -71 | -54 | -50 | -1 | x | x | x
O=C(c1cc(COc2ccc3ncccc3c2)on1)N1CCCC1 | 36 | 13 | -47 | 42 | x | x | x
Cc1[nH]n(-c2ccccc2)c(=O)c1N=Nc1ccccc1O | 55 | 27 | -20 | x | 55* | 34* | 74*
CCN(CC)CCN1C(=O)c2oc3ccccc3c(=O)c2C1c1ccc(C)cc1 (stereo not drawn) | 80* | -5 | -31 | -6 | 22 | -6 | -22
CCOC(=O)N1CCN(Cc2nc3c(c(=O)n(C)c(=O)n3C)n2CCCc2ccccc2)CC1 | 99* | -32 | -3 | 0 | 19 | 1 | -34
Cc1ccc2c(c1)NCC(C(=O)NC1CCCCC1)O2 (stereo not drawn) | 52 | -12 | -11 | -1 | 9 | -4 | -4
Cc1nn(C)cc1/C=C/C(=O)c1ccccc1 | 99* | -31 | -33 | -13 | 14 | 6 | -5
O=C1N(Cc2cccc(Cl)c2)C[C@@H]2C[C@@H](c3ccsc3)N3CCC[C@@]123 | 1 | 3 | -1 | 3 | x | x | x
BrC(=C\c1ccccc1)/C=N/Nc1nc2ccccc2[nH]1 | 51 | -13 | -35 | 1 | -11 | 3 | -142
Cc1ccc(C(=O)c2cc([N+](=O)[O-])ccc2N2CCN(C)CC2)cc1 | 13 | 41 | -2 | 14 | x | x | x
COc1ccc(NC(=S)Nc2ccc(Oc3ccccc3)cc2)cc1 | 77* | 8 | -2 | 3 | 38 | 22 | 0
CC1CC(=O)N(c2ccc(C(C)C)cc2)C(=O)C1 | 54 | -8 | -9 | 2 | 21 | 16 | -17
O=C(NCc1ccc2c(c1)OCO2)c1ccc(S(=O)(=O)NCC2CCCO2)cc1 (stereo not drawn) | -3 | -8 | -2 | 5 | x | x | x
SMILES | Gli-Sufu block | Jurkat NFkB inh | 697 NFkB inh | Beta cell apopt | Gli-Sufu confirm | Gli cytotox | Wnt3a cs
S=C1NCCc2ccc(Cl)cc2C1c1ccccc1Cl (stereo not drawn) | -4 | -17 | -21 | 0 | x | x | x
CC(=O)Nc1ccc(NC(=O)C2CCCCC2C(=O)O)cc1 (stereo not drawn) | 2 | 7 | 10 | -9 | x | x | x
CC(C)(C)C(=O)O/N=C(\N)c1ccc(Oc2cc(Cl)cc(Cl)c2)c([N+](=O)[O-])c1 | 0 | -10 | 1 | 9 | x | x | x
Cc1cc(=O)oc2cc(OCC(O)CN3CCc4ccccc4C3)ccc12 (stereo not drawn) | 95* | -5 | 14 | 6 | 11 | 14 | -44
COc1ccc2nc3sc(C(=O)NCCCN4CCc5ccccc5C4)cc3cc2c1 | -20 | -31 | 6 | -9 | x | x | x
O=c1c2ccccc2nc2n1C(CSCc1ccc(Cl)cc1Cl)CS2 (stereo not drawn) | 52 | 24 | -56 | 40 | 44 | 33* | -7
CCOc1ccc(S(=O)(=O)N2CCCCC2)cc1NC(=O)c1cccnc1OCC | 56* | -4 | 20 | 2 | 28 | 19 | -41
O=C(Nc1ccc(Cl)cc1)Nc1cc([N+](=O)[O-])ccc1F | -10 | -19 | 10 | 29 | x | x | x
CCOCCCNC(=O)c1ccc2nc(-c3ccc(OC)c(OC)c3)c(-c3ccc(OC)c(OC)c3)nc2c1 | 12 | -27 | 8 | 5 | x | x | x
COc1ccc(S(=O)(=O)NCC2CCCN(Cc3ccccc3Cl)C2)cc1 (stereo not drawn) | 12 | 7 | -36 | 1 | x | x | x
CCn1c2ccccc2c2cc(NC(=O)c3cccc(OC)c3OC)ccc21 | 8 | -9 | 10 | 9 | x | x | x
O=C(c1ccccc1)c1cc([N+](=O)[O-])ccc1N1CCCC1 | -3 | 10 | -15 | -13 | x | x | x
CC1(C)Cc2ccccc2-c2nnc(-c3cccnc3)n21 | -3 | 11 | -9 | -3 | x | x | x
CC1Cn2c(CCc3ccccc3)nnc2S1 (stereo not drawn) | 54 | 15 | 3 | 0 | 19 | 2 | -7
N#Cc1ccc(OCC(=O)NNC(=S)NC2CCCCC2)cc1 | 58* | -25 | -11 | -13 | 25 | 4 | -5
Clc1ccc(Oc2ccccc2)c2ncccc12 | -4 | 12 | -6 | -3 | x | x | x
C=CCNC(=O)C(C)N1c2cccc3cccc(c23)S1(=O)=O (stereo not drawn) | 6 | 4 | -9 | -6 | x | x | x
CN(C(=O)COc1ccccc1C(=O)NCCOc1ccccc1)c1ccccc1 | 69* | 10 | -44 | 37 | 66* | 43* | 1
N#Cc1c(-c2ccccc2)c(C#N)c2nc3ccccc3n2c1N | 14 | 10 | -7 | 49 | x | x | x
O=C(N/N=C/C(Br)=C\c1ccccc1)c1cccs1 | -67 | -74 | -182 | 11 | x | x | x
Cc1ccc(Cn2c(N3CCN(CCO)CC3)nc3c2c(=O)n(C)c(=O)n3C)cc1 | 51 | -10 | -9 | -3 | 15 | 8 | -6
CC(C)N1CCC(N2CCN(CCCc3ccccc3)CC2CCO)CC1 (stereo not drawn) | 60* | -13 | 16 | -9 | 13 | 27* | -6
COc1cc(NC(=O)CSc2nc(C)cc(C)n2)cc(OC)c1OC | 52 | 21 | 13 | -14 | 10 | 3 | -9
